Drawing on article PMC12820563, “FoxP3 forms a head-to-head dimer in vivo and stabilizes its multimerization on adjacent microsatellites”, this text covers binding signal for 32 sequences.

Whole data set: some 16,000 sequences, median “rpm ratio (pull-down/input)” near 0.94, cut for the highest 2% near 1.7. Shown is part of a subset that was picked to be rich in the highest values.

This assay addresses T1, MBP-FoxP1dN (Mus musculus, UniProt P58462 326-579).
T1 sequence: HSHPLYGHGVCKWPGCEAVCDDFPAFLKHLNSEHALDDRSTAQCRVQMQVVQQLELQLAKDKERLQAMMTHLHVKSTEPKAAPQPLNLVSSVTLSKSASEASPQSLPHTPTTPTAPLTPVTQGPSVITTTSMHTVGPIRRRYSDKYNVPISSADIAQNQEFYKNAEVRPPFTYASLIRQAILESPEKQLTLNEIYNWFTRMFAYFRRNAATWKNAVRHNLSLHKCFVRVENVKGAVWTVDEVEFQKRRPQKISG
Description: PD-seq (MBP pull-down with sequencing); 20 mM Tris-HCl pH 7.5, 100 mM NaCl, 1.5 mM MgCl2, 0.4 uM protein, 0.1 uM dsDNA library, 30 min, room temperature, amylose pull-down; high values mean tight binding. Conditions: protein: recombinant; tags: His6-MBP; chain copies: 2; dsDNA, one strand shown. Summed up: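 Binding is reads-per-million enrichment of pull-down over input, with replicates pooled. It comes from 30 min room-temperature incubation in Tris pH 7.5 buffer with NaCl and MgCl2 of 0.4 µM His6-MBP-tagged, N-terminally truncated mouse FoxP3 or FoxP1 fragment from E. coli with 0.1 µM Klenow-filled degenerate double-stranded DNA library, followed by amylose resin capture, three washes and Illumina sequencing of the released DNA.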
On to “GATGATTGTTCTCCCAGCTGATGAATTTGGTGTATCGAGTAAACAAATTTTCCTAATCTTTCTGTTCAAGCGCCATCTAC”, for which the binding signal is 1.17 RPM ratio (pull-down/input).

Regarding “GATGATTGTTCTCCCAGCTGATGAATTGAACGTTTCGAGTAAACAAATTTTCCTAATCTTTCTGTTCAAGCGCCATCTAC”, the binding signal was 0.869 RPM ratio (pull-down/input).

In the case of “GATGATTGTTCTCCCAGCTGATGAATTTTAGGGGTCGAGTAAACAAATTTTCCTAATCTTTCTGTTCAAGCGCCATCTAC”, the binding signal was 0.805 RPM ratio (pull-down/input).

As to “GATGATTGTTCTCCCAGCTGATGAATTTTAGTAATCGAGTAAACAAATTTTCCTAATCTTTCTGTTCAAGCGCCATCTAC”, the binding signal is 1.75 RPM ratio (pull-down/input).

As to “GATGATTGTTCTCCCAGCTGATGAATTGCCAGTCTCGAGTAAACAAATTTTCCTAATCTTTCTGTTCAAGCGCCATCTAC”, the binding signal was 0.829 RPM ratio (pull-down/input).

With “GATGATTGTTCTCCCAGCTGATGAATTGACCATGTCGAGTAAACAAATTTTCCTAATCTTTCTGTTCAAGCGCCATCTAC”, the binding signal was 0.875 RPM ratio (pull-down/input).

Turning to “GATGATTGTTCTCCCAGCTGATGAATTCGAGTTATCGAGTAAACAAATTTTCCTAATCTTTCTGTTCAAGCGCCATCTAC”, the binding signal is 0.96 RPM ratio (pull-down/input).

“GATGATTGTTCTCCCAGCTGATGAATTTCTTTGCTCGAGTAAACAAATTTTCCTAATCTTTCTGTTCAAGCGCCATCTAC”: the binding signal was 0.931 RPM ratio (pull-down/input).

For “GATGATTGTTCTCCCAGCTGATGAATTTATTTGGTCGAGTAAACAAATTTTCCTAATCTTTCTGTTCAAGCGCCATCTAC”, the binding signal is 1.59 RPM ratio (pull-down/input).

“GATGATTGTTCTCCCAGCTGATGAATTGCATTTTTCGAGTAAACAAATTTTCCTAATCTTTCTGTTCAAGCGCCATCTAC”: the binding signal was 1.69 RPM ratio (pull-down/input).

For the sequence “GATGATTGTTCTCCCAGCTGATGAATTTGATCCATCGAGTAAACAAATTTTCCTAATCTTTCTGTTCAAGCGCCATCTAC”, the binding signal is 0.928 RPM ratio (pull-down/input).

On to “GATGATTGTTCTCCCAGCTGATGAATTTATGTAATCGAGTAAACAAATTTTCCTAATCTTTCTGTTCAAGCGCCATCTAC”, for which the binding signal was 1.95 RPM ratio (pull-down/input).

Turning to “GATGATTGTTCTCCCAGCTGATGAATTTATGGGATCGAGTAAACAAATTTTCCTAATCTTTCTGTTCAAGCGCCATCTAC”, the binding signal was 0.919 RPM ratio (pull-down/input).

On to “GATGATTGTTCTCCCAGCTGATGAATTTCTACGATCGAGTAAACAAATTTTCCTAATCTTTCTGTTCAAGCGCCATCTAC”, for which the binding signal was 0.948 RPM ratio (pull-down/input).

For the sequence “GATGATTGTTCTCCCAGCTGATGAATTAGACAGTTCGAGTAAACAAATTTTCCTAATCTTTCTGTTCAAGCGCCATCTAC”, the binding signal was 0.913 RPM ratio (pull-down/input).

On to “GATGATTGTTCTCCCAGCTGATGAATTTACTATTTCGAGTAAACAAATTTTCCTAATCTTTCTGTTCAAGCGCCATCTAC”, for which the binding signal was 1.55 RPM ratio (pull-down/input).

With “GATGATTGTTCTCCCAGCTGATGAATTGTATCTTTCGAGTAAACAAATTTTCCTAATCTTTCTGTTCAAGCGCCATCTAC”, the binding signal was 1.31 RPM ratio (pull-down/input).

Turning to “GATGATTGTTCTCCCAGCTGATGAATTCCCCGGATCGAGTAAACAAATTTTCCTAATCTTTCTGTTCAAGCGCCATCTAC”, the binding signal was 0.788 RPM ratio (pull-down/input).

Take “GATGATTGTTCTCCCAGCTGATGAATTGAATCTGTCGAGTAAACAAATTTTCCTAATCTTTCTGTTCAAGCGCCATCTAC”: the binding signal was 0.897 RPM ratio (pull-down/input).

As for “GATGATTGTTCTCCCAGCTGATGAATTACAATTGTCGAGTAAACAAATTTTCCTAATCTTTCTGTTCAAGCGCCATCTAC”, the binding signal was 1.4 RPM ratio (pull-down/input).

As for “GATGATTGTTCTCCCAGCTGATGAATTCCTAAAATCGAGTAAACAAATTTTCCTAATCTTTCTGTTCAAGCGCCATCTAC”, the binding signal is 0.966 RPM ratio (pull-down/input).

In the case of “GATGATTGTTCTCCCAGCTGATGAATTTTCCCTCTCGAGTAAACAAATTTTCCTAATCTTTCTGTTCAAGCGCCATCTAC”, the binding signal is 0.877 RPM ratio (pull-down/input).

As to “GATGATTGTTCTCCCAGCTGATGAATTCTTGTATTCGAGTAAACAAATTTTCCTAATCTTTCTGTTCAAGCGCCATCTAC”, the binding signal is 1.72 RPM ratio (pull-down/input).

With “GATGATTGTTCTCCCAGCTGATGAATTTGCGATCTCGAGTAAACAAATTTTCCTAATCTTTCTGTTCAAGCGCCATCTAC”, the binding signal is 0.924 RPM ratio (pull-down/input).

Consider “GATGATTGTTCTCCCAGCTGATGAATTTCTCTATTCGAGTAAACAAATTTTCCTAATCTTTCTGTTCAAGCGCCATCTAC”, for which the binding signal was 0.936 RPM ratio (pull-down/input).

Take “GATGATTGTTCTCCCAGCTGATGAATTGGCGATTTCGAGTAAACAAATTTTCCTAATCTTTCTGTTCAAGCGCCATCTAC”: the binding signal was 0.865 RPM ratio (pull-down/input).

As for “GATGATTGTTCTCCCAGCTGATGAATTACTCACATCGAGTAAACAAATTTTCCTAATCTTTCTGTTCAAGCGCCATCTAC”, the binding signal was 1.28 RPM ratio (pull-down/input).

For “GATGATTGTTCTCCCAGCTGATGAATTGCTGTTGTCGAGTAAACAAATTTTCCTAATCTTTCTGTTCAAGCGCCATCTAC”, the binding signal was 2.5 RPM ratio (pull-down/input).

In the case of “GATGATTGTTCTCCCAGCTGATGAATTTATTTGATCGAGTAAACAAATTTTCCTAATCTTTCTGTTCAAGCGCCATCTAC”, the binding signal is 1.2 RPM ratio (pull-down/input).

In the case of “GATGATTGTTCTCCCAGCTGATGAATTACATATATCGAGTAAACAAATTTTCCTAATCTTTCTGTTCAAGCGCCATCTAC”, the binding signal was 1.34 RPM ratio (pull-down/input).

With “GATGATTGTTCTCCCAGCTGATGAATTCTCCTATTCGAGTAAACAAATTTTCCTAATCTTTCTGTTCAAGCGCCATCTAC”, the binding signal was 0.943 RPM ratio (pull-down/input).

Turning to “GATGATTGTTCTCCCAGCTGATGAATTATCCGCATCGAGTAAACAAATTTTCCTAATCTTTCTGTTCAAGCGCCATCTAC”, the binding signal is 1.15 RPM ratio (pull-down/input).
